The values below come from article PMC12136788.

Positions count from the first letter of the chain named. Whole data set: some 5,800 sequences, median “enrichment r” near 0.68, cut for the highest 2% near 11. This excerpt belongs to a sample that is enriched for the highest values.

The chains are these.
T1: UNK ZnF1-6 (called full-length) (human, UniProt Q9C0B0 30-357)
T1 sequence: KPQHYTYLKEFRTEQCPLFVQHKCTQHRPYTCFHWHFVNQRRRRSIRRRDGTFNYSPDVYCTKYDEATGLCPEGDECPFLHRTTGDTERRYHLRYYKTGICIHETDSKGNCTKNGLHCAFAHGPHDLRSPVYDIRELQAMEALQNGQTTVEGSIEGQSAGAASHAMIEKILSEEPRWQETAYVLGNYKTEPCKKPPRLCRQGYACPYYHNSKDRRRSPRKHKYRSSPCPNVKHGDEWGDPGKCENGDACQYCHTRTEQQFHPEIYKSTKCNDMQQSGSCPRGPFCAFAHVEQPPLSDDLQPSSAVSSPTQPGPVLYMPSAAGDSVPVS

B1: ENSG00000198589:be:win_7901|CDS|ENSG00000198589|bound_else_gene|NA|bound_elsewhere_windowed (ssRNA)
RNA: GGGAGUUCUACAGUCCGACGAUCCUCGUUCUGAGUCAUAUAUUGGGGGAAAUUGCUACAUUCUCUCAGGGUCACGUGAUGCAACUCUUUUGCUGUGGUAUUGGAAUGGAAAAUGCAGUGGGAUUGGAGAUAACCCAGGCAGUGCAACAGAGGAUUGAGCAUCA
B2: chr13:106491723:106491923:-|3pUTR|ENSG00000125266|msi1|total|mutant (ssRNA)
RNA: GGGAGUUCUACAGUCCGACGAUCCAGACUCAGCUGCUAUACUUAUCACAUUUUAUUAAACACAGGGAAAGCAUUCCGGAGAACCGCAGAGAGCCAAAUCUGACCUAAAAGUUGAAAAGCCAAAGGUCAAACAGGCUGUAAUUCCAACAGAGGAUUGAGCAUCA
B3: chr1:178849534:178851128:-|three_prime_utr|ENSG00000116194|control|control|control (ssRNA)
RNA: GGGAGUUCUACAGUCCGACGAUCCUACACAGAAAGUUUUUAAAAUGAAUUUUACCGUAACUAUAAAAGGGAACCUAUAAAUGUAGUUUCAUCUGUCGUCAAUUACUGCAGAAAAUUAUGUGUAUCCACAACCUAGUUAUUUUACAACAGAGGAUUGAGCAUCA
B4: chr1:93361585:93361687:+|3pUTR|ENSG00000117505|unk|total|mutant (ssRNA)
RNA: GGGAGUUCUACAGUCCGACGAUCUUUAACUUGCCGUUACCGUUUACUUAUUGUUUUCCGAAUUACUUUUACAUUUUCCCAACCCGAUGGCCCCGAGUCCAACAUUACCUUUUGAGAUGACAUUAUUGUCUCCAUAAUUGAGUGCAACAGAGGAUUGAGCAUCA
B5: chr1:93361585:93361687:+|3pUTR|ENSG00000117505|unk|FALSE|unique (ssRNA)
RNA: B4 RNA with C33U, C34A, C39U, C40A, C57U, C58A, C83U, C84A, C92U, C93A
B6: chr3:89481969:89482070:+|3pUTR|ENSG00000044524|msi1|FALSE|unique (ssRNA)
RNA: GGGAGUUCUACAGUCCGACGAUCAUAUGUGUUUACUUUAAACUUGUCUUUUCAAAAUAUUACUCAGUUUAUGUUGUACAAUGUAGAUGGCCUCUUACUAAUGUAAAAUGAUUUGUAGUGGAAACAUUUAUAUUUUUAUAAUAACAACAGAGGAUUGAGCAUCA
B7: chr14:53039561:53039662:-|3pUTR|ENSG00000100523|unk|total|mutant (ssRNA)
RNA: GGGAGUUCUACAGUCCGACGAUCUCAAACUAUAUUUUUGUUACAGCAAACUACAUUCCAUUUGCCUUUAAAUGCUUGCAUUUCCGUUAUUGUACUGGCUACCUGUUUUUGUCUGCCCAGCAUCCUGUUUCCCCUCCUUUUGGACAACAGAGGAUUGAGCAUCA
B8: chr10:16593140:16593241:-|3pUTR|ENSG00000148484|unk|FALSE|unique (ssRNA)
RNA: GGGAGUUCUACAGUCCGACGAUCUUAUUUUUCUUUUCACUCUCUUUCUAAUGCUUCCCACCUUACCUUUUAGAUUCUUUUGCUAGGUGGGAGAUUGUUAUAAGGUCUUUAAACCAUUUCCAUUUGUUUCUUUAACAUUACCAACAACAGAGGAUUGAGCAUCA
B9: chr2:5695263:5695412:+|3pUTR|ENSG00000176887|msi1_unk|FALSE|overlapping (ssRNA)
RNA: GGGAGUUCUACAGUCCGACGAUCUGGUGAUAUAGACCUCAGAGCUGUUAUCUUAGUUUAAAGAUUGUAUAUGUACUGUACUAUAGUAGGACUUUAUGUAUCUCAUACGCUGUGAUGUGGAUGGGGCCCCAGAUGGAAGGUUUGCAACAGAGGAUUGAGCAUCA
B10: chr11:119045269:119045370:-|3pUTR|ENSG00000149428|msi1|FALSE|unique (ssRNA)
RNA: GGGAGUUCUACAGUCCGACGAUCUGUGGUUAAAAAUGGAAACUGUUCUCCUCCCCAGCCCCACUCCCUGUUCCCUACCCAUAUAGGCCCUAAAUUUGGGAAAAAUCACUAUUAAUUUCUGAAUCCUUUGCCUGUGGGUAGGAACAACAGAGGAUUGAGCAUCA
B11: chr15:52550141:52550321:-|3pUTR|ENSG00000128989|msi1|FALSE|unique (ssRNA)
RNA: GGGAGUUCUACAGUCCGACGAUCAGAUGUCACUUUAGUAAAAUACCAAUUUAGUUUUACUUGUGGCUUAUCUAGUUAGAACUUAGCAGACUUUACUGGGACAAGUUUACUGCUCUUGUAGGAGCUCCUCUCACAAGUAGUUGUCAACAGAGGAUUGAGCAUCA
B12: chr10:17315694:17315795:-|3pUTR|ENSG00000148488|unk|FALSE|unique (ssRNA)
RNA: GGGAGUUCUACAGUCCGACGAUCCUUCUUCCUCCCUGUCCAUCCCACCCUCGUCCCCAGAAAAUUCCUAAUCUGUUUUUCUAUAGACAUUUACAUUUUUACACUAUAGACUGUUUACAUUUUUUAGAAUUUUAUAUAAAUGGACAACAGAGGAUUGAGCAUCA
B13: chr1:9729969:9730061:-|3pUTR|ENSG00000171603|msi1_unk|FALSE|overlapping (ssRNA)
RNA: GGGAGUUCUACAGUCCGACGAUCGUUUUUAUUUUUUCCAAACUAGUGCAUGUAUAAAUAAUGGCAGGAUGGGGGGUACUGUGUAGAUGAUUAACUGACUUUUUAAUAUUUUGUAAAUAAAUCGGAUUCCUUGUGUCCUUUGUGCAACAGAGGAUUGAGCAUCA
B14: chr1:9729969:9730061:-|3pUTR|ENSG00000171603|msi1_unk|total|mutant (ssRNA)
RNA: B13 RNA with U43C, A44C, U83C, A84C
B15: chr1:162523450:162523604:+|3pUTR|ENSG00000152332|msi1|FALSE|unique (ssRNA)
RNA: GGGAGUUCUACAGUCCGACGAUCAGACUAAGUUGUGCCAGAUGUAAAUCAACCCCUCUUUUAGUUUACUUUAGACUUUGUAUUAGCUCAUCUUUUUUGUAGUAAAUCUAUAGUUUUAAGGUUUCUCAAGAUGUGGCUCUACCUCAACAGAGGAUUGAGCAUCA
B16: chr1:180885316:180885399:+|3pUTR|ENSG00000143324|msi1_unk|FALSE|overlapping (ssRNA)
RNA: GGGAGUUCUACAGUCCGACGAUCUUGGCAGCCAUUUCUCCCAGCAGUUUUAAAGGAUGAACAUUGGAUUUCAUGCCAUCCCAUAGAAAACCUGUUUUAAAAUUUUAGGGAUCUUUACUUGGUCAUACAUGAAAAGUACACUGCCAACAGAGGAUUGAGCAUCA
B17: chr11:113276847:113276948:+|3pUTR|ENSG00000149294|msi1|FALSE|unique (ssRNA)
RNA: GGGAGUUCUACAGUCCGACGAUCAGAAGGGAAAAGCCAGCCCUUUGUAUAGAAAUUUUGCUUUUUUUUCCCUCAUUCUACUUUAGAACUGCAAGCUUGUGCACUGUGGAUGCGUGAAUAUUUUAGUGUGAAACGUGUUUUUGUCAACAGAGGAUUGAGCAUCA
B18: chr5:16663783:16663884:-|3pUTR|ENSG00000145555|msi1|FALSE|bound_elsewhere (ssRNA)
RNA: GGGAGUUCUACAGUCCGACGAUCUGAGGAUACAAAAUUCACAGAUGCUCAAGUCCCUGCUAUACAGUGGUAUAAUAUUUGCAUAGAACCUGCACACAUCUUUCCUUACCCUUUAAAUCAUCUCCAGGUUACAGAUACCUAGCACAACAGAGGAUUGAGCAUCA
B19: chr1:186359875:186359976:-|CDS|ENSG00000047410|msi1_unk|FALSE|overlapping (ssRNA)
RNA: GGGAGUUCUACAGUCCGACGAUCGGAAACUCAGGAUCAGUUGCUUUUGGAGAAACUAGAGAACAAAAGAAUUAAUAAGUACCUAGAUGAAAUAGUGAAAGAAGUGGAAGCCAAAGCACCAAUUUUGAAACGCCAGCGUGAGGACAACAGAGGAUUGAGCAUCA
B20: chr3:97755980:97756081:+|3pUTR|ENSG00000080224|unk|total|mutant (ssRNA)
RNA: GGGAGUUCUACAGUCCGACGAUCUAAUUAAAAAUCUCUUUCCUACCUUCCGUAAUUUGCCGGAUGAACUGUAUGCAUUCCGACCGAAAUUGCUUUUGUUAAAUUUACAUUUAAACACAUCUUCAUUCACUCCGAGAAGCCAUACAACAGAGGAUUGAGCAUCA
B21: chr1:32196777:32196878:+|3pUTR|ENSG00000084652|msi1|FALSE|unique (ssRNA)
RNA: GGGAGUUCUACAGUCCGACGAUCUUUGAAGCUAGUUCAUUGUCCUGCAGGUCCCUUCAUCUUCCAUACCUAGCCCACUCUUUUAGCCCUUACCUUAAAUCUCUCAGAUAAGUUGGUUCACAAAGAAUGUUAAGUACUGAAUCACAACAGAGGAUUGAGCAUCA
B22: chr2:223975255:223975490:-|3pUTR|ENSG00000135919|msi1|FALSE|bound_elsewhere (ssRNA)
RNA: GGGAGUUCUACAGUCCGACGAUCUUUAAAUUCUUUUCCCCCAUCCCCCUCCAAAGUCUUGAUAGCAAGCGUUAUUUUGGUGGUAGAAACGGUGAAAUCUCUAGCCUCUUUGUGUUUUUGUUGUUGUUGUUGUUGUUGUUUUAUCAACAGAGGAUUGAGCAUCA

This assay has as its target T1, UNK ZnF1-6 (called full-length). The assay can be described thus: nsRBNS (natural sequence RNA bind-n-seq); RBNS binding buffer (assumed for nsRBNS): 25 mM Tris pH 7.5, 150 mM KCl, 3 mM MgCl2, 0.01% Triton X-100, 500 ug/ml BSA, 20 U/ml SUPERase-In, 4 C; UNK is unkempt and MSI1 is Musashi-1; names of the RNAs are library labels; protein concentration not given here; high values mean tight binding.
For the molecule B1, the binding signal was determined as 0.728 enrichment R. For B2 the value was 1.05 enrichment R. To B3 belongs 2.6 enrichment R; to B4, 4.48 enrichment R.

In turn, B5 showed a binding signal of 152 enrichment R. To B6 belongs 1.68 enrichment R; to B7, 0.468 enrichment R. To B8 belongs 4.14 enrichment R; to B9, 1.36 enrichment R; to B10, 0.528 enrichment R. For B11 the value was 2.25 enrichment R; for B12, 25.2 enrichment R. The molecule B13 returned a binding signal of 22 enrichment R. For B14 the value was 1.54 enrichment R; for B15, 58.2 enrichment R; for B16, 1.91 enrichment R. For B17 the value was 1.38 enrichment R; for B18, 0.456 enrichment R. To B19 belongs 4.28 enrichment R; to B20, 0.569 enrichment R. B21: the binding signal stood at 1.19 enrichment R. The molecule B22 showed a binding signal of 2.44 enrichment R.
